According to PubChem BioAssay (Tox21):
Inconclusive results are not listed. The source made the active and inactive calls. Calls follow the shape of the dose curve; as a rule, active = well fitted curve in the direction sought with a large enough effect in the repeat runs; inconclusive = weak or mixed curves; inactive = no such curve, though single readings can be large; an effect the other way counts as inactive or inconclusive.

How the values were obtained:
[1] = A CellTox Green Cytotoxicity Assay to monitor cytotoxicity in HEK293 cells - 40 hour (AID 1224871); also: nearly all actives have a fitted effect of over 45% in size
Outline: (§1)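 Nonlytic real-time cytotoxicity: HEK293 + CellTox Green reagent plated, 5 h preincubation, pintool compound addition (23 nL in DMSO), 37 C for 40 h, fluorescence measured at successive time points.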

[2] = qHTS RealTime-Glo MT Cell Viability Assay in HEK293 cells - 40 hour (AID 1224874); conditions: RealTime-Glo luminescence; max response: active compounds read low; also: nearly all actives have a fitted effect of over 50% in size; also: potency is read from the fitted curve at half-maximal effect
Outline: (§2)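 Cells were seeded together with NanoLuc luciferase and a prosubstrate that viable cells reduce to a luciferase substrate. After a 5 h incubation at 37 C/5% CO2, compounds were added and luminescence was measured repeatedly during 40 h of treatment.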

[3] = A CellTox Green Cytotoxicity Assay to monitor cytotoxicity in HEK293 cells - 24 hour (AID 1224875); also: series mostly up to about 77 µM; nearly all actives have a fitted effect of over 45% in size
Outline: as §1

[4] = A CellTox Green Cytotoxicity Assay to monitor cytotoxicity in HepG2 cells - 16 hour (AID 1224876); also: nearly all actives have a fitted effect of over 45% in size
Outline: (§3)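 Read-out is fluorescence of a cyanine dye excluded from live cells that stains DNA of dead HepG2 cells, with signal proportional to cytotoxicity. Plates were read at 0, 8, 16, 24, 32 and 40 h after compound addition.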

[5] = qHTS RealTime-Glo MT Cell Viability Assay in HepG2 cells - 32 hour (AID 1224877); also: nearly all actives have a fitted effect of over 55% in size
Outline: (§4)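 Tox21 10K library screened in qHTS format on HepG2 cells carrying RealTime-Glo reagents. Compounds were added after a 5 h preincubation, and the luminescent signal from continuous culture was measured repeatedly during 40 h treatment.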

[6] = A CellTox Green Cytotoxicity Assay to monitor cytotoxicity in HepG2 cells - 24 hour (AID 1224878); also: nearly all actives have a fitted effect of over 45% in size
Outline: as §3

[7] = A CellTox Green Cytotoxicity Assay to monitor cytotoxicity in HepG2 cells - 40 hour (AID 1224879); also: nearly all actives have a fitted effect of over 40% in size
Outline: as §3

[8] = qHTS RealTime-Glo MT Cell Viability Assay in HEK293 cells - 0 hour (AID 1224880)
Outline: as §2

[9] = A CellTox Green Cytotoxicity Assay to monitor cytotoxicity in HEK293 cells - 32 hour (AID 1224881); also: nearly all actives have a fitted effect of over 40% in size
Outline: as §1

[10] = A CellTox Green Cytotoxicity Assay to monitor cytotoxicity in HepG2 cells - 0 hour (AID 1224882); also: nearly all actives have a fitted effect of over 35% in size
Outline: as §3

[11] = A CellTox Green Cytotoxicity Assay to monitor cytotoxicity in HepG2 cells - 32 hour (AID 1224883); also: nearly all actives have a fitted effect of over 50% in size
Outline: as §3

[12] = qHTS RealTime-Glo MT Cell Viability Assay in HepG2 cells - 16 hour (AID 1224885); also: nearly all actives have a fitted effect of over 50% in size
Outline: as §4

[13] = qHTS RealTime-Glo MT Cell Viability Assay in HEK293 cells - 8 hour (AID 1224887); also: nearly all actives have a fitted effect of over 50% in size; also: potency is read from the fitted curve at half-maximal effect
Outline: as §2

[14] = A CellTox Green Cytotoxicity Assay to monitor cytotoxicity in HEK293 cells - 16 hour (AID 1224888); also: nearly all actives have a fitted effect of over 35% in size
Outline: as §1

[15] = qHTS RealTime-Glo MT Cell Viability Assay in HepG2 cells - 0 hour (AID 1224889); also: nearly all actives have a fitted effect of over 50% in size
Outline: as §4

[16] = A CellTox Green Cytotoxicity Assay to monitor cytotoxicity in HepG2 cells - 8 hour (AID 1224890); also: nearly all actives have a fitted effect of over 45% in size
Outline: as §3

[17] = qHTS RealTime-Glo MT Cell Viability Assay in HepG2 cells - 8 hour (AID 1224873); also: nearly all actives have a fitted effect of over 55% in size
Outline: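 HepG2 cells mixed with RealTime-Glo MT reagents (NanoLuc plus cell-permeant prosubstrate) were seeded at 600 cells/well, incubated 5 h at 37 C/5% CO2, then pinned with compounds in DMSO; nonlytic luminescence tracked viability during 40 h treatment.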

[18] = qHTS RealTime-Glo MT Cell Viability Assay in HEK293 cells - 24 hour (AID 1224886)
Outline: (§5)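 Luminescence generated by NanoLuc from substrate produced by living HEK293 cells served as the viability signal. Each value reflects the reading at its stated time point during continuous 40 h compound exposure at 37 C.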

[19] = A CellTox Green Cytotoxicity Assay to monitor cytotoxicity in HEK293 cells - 8 hour (AID 1224884); also: nearly all actives have a fitted effect of over 35% in size
Outline: as §1

[20] = qHTS RealTime-Glo MT Cell Viability Assay in HEK293 cells - 16 hour (AID 1224872)
Outline: as §5
% is scaled to controls: 0 for no effect and ±100 for the full control effect.

Cc1ncc2n1-c1ccc(Cl)cc1C(c1ccccc1F)=NC2
inactive: Potency [1] | Potency [3] | Potency [4] | Potency [5] | Potency [6] | Potency [7] | outcome [8] | Potency [9] | outcome [10] | Potency [11] | Potency [12] | Potency [13] | Potency [14] | Potency [15] | Potency [16]
active: Potency [2] 19 µM

CCS(=O)(=O)C(C)(C)S(=O)(=O)CC
inactive: Potency [1] | Potency [17] | Potency [3] | Potency [4] | Potency [6] | Potency [7] | outcome [8] | Potency [9] | outcome [10] | Potency [11] | Potency [12] | Potency [18] | Potency [13] | Potency [14] | Potency [15] | Potency [16]

COP(=S)(OC)Oc1ccc(S(N)(=O)=O)cc1
inactive: Potency [1] | max response [2] -1.36% | Potency [3] | Potency [4] | Potency [5] | Potency [6] | Potency [7] | outcome [8] | Potency [9] | Potency [11] | Potency [18] | Potency [13] | Potency [14] | Potency [16]

O=CNC(N1CCN(C(NC=O)C(Cl)(Cl)Cl)CC1)C(Cl)(Cl)Cl (centres undefined)
inactive: Potency [1] | Potency [17] | Potency [3] | Potency [4] | Potency [6] | Potency [7] | outcome [8] | Potency [9] | outcome [10] | Potency [11] | Potency [19] | Potency [12] | Potency [18] | Potency [13] | Potency [14] | Potency [15] | Potency [16]

Cc1ncc(CNC(=O)N(CCCl)N=O)c(N)n1
inactive: Potency [20] | Potency [17] | max response [2] 2.69% | Potency [3] | Potency [4] | Potency [5] | Potency [6] | Potency [7] | outcome [8] | Potency [9] | outcome [10] | Potency [11] | Potency [19] | Potency [12] | Potency [18] | Potency [13] | Potency [15]

CCCCc1c(C)nc(NCC)[nH]c1=O
inactive: Potency [1] | Potency [17] | Potency [3] | Potency [4] | outcome [8] | Potency [9] | Potency [19] | Potency [12] | Potency [14] | Potency [15]
active: Potency [13] 21.9 µM

CC1(C)C(=O)NC(=O)NC1=O
inactive: Potency [20] | Potency [17] | max response [2] -10.9% | Potency [4] | Potency [5] | Potency [6] | Potency [7] | outcome [8] | outcome [10] | Potency [11] | Potency [12] | Potency [18] | Potency [13] | Potency [15] | Potency [16]

CCOP(=S)(OCC)Oc1cc(-c2ccccc2)on1
inactive: Potency [1] | Potency [17] | Potency [3] | Potency [4] | Potency [5] | Potency [6] | Potency [7] | outcome [8] | Potency [9] | outcome [10] | Potency [11] | Potency [12] | Potency [18] | Potency [14] | Potency [15] | Potency [16]

O=C(Cc1ccccc1)OCc1ccccc1
inactive: Potency [20] | Potency [17] | max response [2] -18.6% | Potency [3] | Potency [4] | Potency [5] | Potency [6] | Potency [7] | outcome [8] | Potency [11] | Potency [19] | Potency [12] | Potency [18] | Potency [13] | Potency [14] | Potency [15] | Potency [16]
